Results: PubChem BioAssay (Tox21)
Results filed as inconclusive are left out. A call without a number means that no potency is given here. Calls of active or inactive are those of the source. Calls come from the whole dose curve; as a rule, active = well fitted activation curve with a large enough effect in the signal ratio in the repeat runs, with a control signal flat (not every such curve was filed as active); inconclusive = weak or mixed curves; inactive = flat fitted curve, though single readings scatter; the % refers to the signal ratio.

assay: qHTS assay for small molecule activators of the heat shock response signaling pathway (AID 743210); conditions: HeLa HSE-bla reporter, beta-lactamase ratio, 5 h; series mostly up to 62.6 µM
Source text: U.S. Tox21 Program National Center for Advancing Translational Sciences [NCATS] NIH Chemical Genomics Center [NCGC] U.S. Environmental Protection Agency [EPA] National Institutes of Environmental Health Sciences [NIEHS] National Toxicology Program [NTP] U.S. Food and Drug Administration [FDA] Tox21 Assay Overview: Various chemicals, environmental and physiological stress conditions may lead to the activation of heat shock response/ unfolded protein response (HSR/UPR). There are three heat shock transcription factors (HSFs) (HSF-1, -2, and -4) mediating transcriptional regulation of the human HSR. To identify the compounds that activate HSR signaling, HSE-bla HeLa cell line (Invitrogen, Carlsbad, CA, USA) containing a beta-lactamase reporter gene under the control of the heat shock response elements was used to screen the Tox21 10K compound library.
Tox21 Assay Protocol Summary: The CellSensor HSE-bla HeLa cells (Invitrogen, Carlsbad, CA, USA) were dispensed at 1500 cells/6uL/well into 1536-well black wall/clear bottom plates using a Multidrop combi (Thermo Fisher Scientific, Waltham, MA) dispenser. After the assay plates were incubated at 37 C and 5% CO2 overnight, 23 nL of compounds dissolved in DMSO, positive controls or DMSO only was transferred to the assay plate by a Pintool station (Kalypsys, San Diego, CA). The plates were incubated at 37 C for 5 h. After 1 uL of LiveBLAzerTM B/G FRET substrate was added using a Flying Reagent Dispenser (Beckman Coulter, Indianapolis, IN, USA), the plates were incubated at room temperature for 2.5 h, and fluorescence intensity was measured by an Envision plate reader (PerkinElmer, Shelton, CT).

SMILES	Potency
O=C(c1ccc(OCCN2CCCCC2)cc1)c1c(-c2ccc(O)cc2)sc2cc(O)ccc12	inactive
O=[N+]([O-])c1ccc2c(c1)Cc1ccccc1-2	inactive
O=C1c2cccc(O)c2C(=O)c2c(O)cccc21	inactive
COc1c(Cl)c(Cl)c(Cl)c(Cl)c1Cl	inactive
O=C(O)c1ccccc1Nc1cccc(C(F)(F)F)c1	inactive
Cc1cc2nc3c(=O)[nH]c(=O)nc-3n(C[C@H](O)[C@H](O)[C@H](O)CO)c2cc1C	inactive
CCCCC(CC)COC(=O)c1ccc(N(C)C)cc1 (stereo not given)	inactive
NNc1ccc(C(=O)O)cc1	inactive
NC=O	inactive
Brc1cc(Oc2cc(Br)c(Br)c(Br)c2Br)c(Br)c(Br)c1Br	inactive
CCCc1c(OCCCCc2nn[nH]n2)ccc(C(C)=O)c1O	inactive
O=C(c1ccccc1)c1ccccc1O	inactive
CC(C)Oc1ccc2c(=O)c(-c3ccccc3)coc2c1	inactive
Nc1ccc(S(=O)(=O)Nc2cnc3ccccc3n2)cc1	inactive
CN(C)CCC=C1c2ccccc2CCc2ccccc21	inactive
OC1CCCCCCCCCCC1	inactive
O=c1oc(=O)c2cc3c(=O)oc(=O)c3cc12	inactive
COC(=O)c1ccccc1	inactive
CC(C)=CCCC(C)CCO (stereo not given)	inactive
CCCCOCCOCCOCCO	inactive

SMILES	Potency
Nc1ccc(Cl)cc1Cl	inactive
c1ccncc1	inactive
CCC(C)c1ccccc1O (stereo not given)	inactive
C/C=C/C(=O)O	inactive
C#C[C@]1(O)CC[C@H]2[C@@H]3CCc4cc(OC)ccc4[C@H]3CC[C@@]21C	inactive
COc1cc([C@@H]2c3cc4c(cc3[C@H](O)[C@H]3COC(=O)[C@H]23)OCO4)cc(OC)c1OC	inactive
O=C(COc1ccc(Cl)cc1)N1CCN(Cc2ccc3c(c2)OCO3)CC1	inactive
Cc1[nH]c(=O)c(C#N)cc1-c1ccncc1	inactive
c1ccc2cc(Nc3ccc(Nc4ccc5ccccc5c4)cc3)ccc2c1	inactive
CN(C)c1nc(N(C)C)nc(N(C)C)n1	inactive
Nc1ccc(Nc2ccccc2)cc1	inactive
COC(C)COC(C)COC(C)CO (stereo not given)	inactive
OC[C@H]1O[C@@H]2O[C@H]3[C@H](O)[C@@H](O)[C@@H](O[C@H]4[C@H](O)[C@@H](O)[C@@H](O[C@H]5[C@H](O)[C@@H](O)[C@@H](O[C@H]6[C@H](O)[C@@H](O)[C@@H](O[C@H]7[C@H](O)[C@@H](O)[C@@H](O[C@H]8[C@H](O)[C@@H](O)[C@@H](O[C@H]1[C@H](O)[C@H]2O)O[C@@H]8CO)O[C@@H]7CO)O[C@@H]6CO)O[C@@H]5CO)O[C@@H]4CO)O[C@@H]3CO	inactive
CC(=O)O[C@]1(C(C)=O)CC[C@H]2[C@@H]3C=C(Cl)C4=CC(=O)[C@@H]5C[C@@H]5[C@]4(C)[C@H]3CC[C@@]21C	inactive
CC(C)OB(OC(C)C)OC(C)C	inactive
Cc1ncc[nH]1	inactive
Oc1ccc(O)cc1	inactive
CCC(C)CO (stereo not given)	inactive
Cc1cccc(N(C)C(=S)Oc2ccc3ccccc3c2)c1	inactive
CN(C)CCN(Cc1cccs1)c1ccccn1	inactive
